{"source": "PubChem BioAssay (NCATS)", "note": "Inconclusive results are not listed. A number with no mark means an inactive call. The source made the active and inactive calls. Calls come from the whole dose curve; as a rule, active = well fitted inhibition curve with a large enough effect; inconclusive = small, poorly fitted or top-dose-only effect; inactive = no such curve, though single readings can be large or run the other way. % is set by controls: 0 for no effect and ±100 for the full control effect; potency is the fitted concentration of half-maximal effect.", "data": [{"assay": "Primary qHTS for inhibitors of nuclear receptor binding SET domain protein 2 (NSD2) in an RCH-ACV wild type WT cells (2C) (AID 1645877); note: nearly all actives have a fitted effect of over 70% in size", "settings": "RCH-ACV NSD2 WT (2C) viability, CellTiter-Glo, 72 h; series mostly up to 44.9 µM; activity change, negative = cell killing: at the top concentration", "values": [{"smiles": "CC1CCC2(C(=O)OC3OC(CO)C(O)C(O)C3O)CCC3(C(=O)O)C(=CCC4C5(C)CCC(OC6OC(C)C(O)C(O)C6O)C(C)(C)C5CCC43C)C2C1C", "note": "(centres undefined)", "activity change, negative = cell killing": "-7.57% [at 17.3 µM]"}, {"smiles": "C=C1C(OC(C)=O)C(=O)C2C(C)(C)C(OC(C)=O)CCC2(C)C1CC(OC(C)=O)/C(C)=C/COC(C)=O", "note": "(centres undefined)", "activity change, negative = cell killing": "-25.6% [at 17.3 µM]"}, {"smiles": "CCCCC(=O)OCC(=O)[C@]1(O)Cc2c(O)c3c(c(O)c2[C@@H](O[C@H]2C[C@H](NC(=O)C(F)(F)F)[C@H](O)[C@H](C)O2)C1)C(=O)c1c(OC)cccc1C3=O", "Potency": "166 nM (active)"}, {"smiles": "CC1=CC(=O)CC(C)(C)C1CCC(C)OC1OC(COC(=O)c2cc(O)c(O)c(O)c2)C(O)C(O)C1O", "note": "(centres undefined)", "activity change, negative = cell killing": "0.885% [at 17.3 µM]"}, {"smiles": "C[C@@H]1O[C@@H](O[C@H]2[C@H](O[C@H]3CO[C@@H](O[C@H]4CC[C@@]5(C)C(CC[C@]6(C)C5CC[C@]57OC[C@@]8(CC[C@](C)(CO)CC85)[C@H](O)C[C@]76C)C4(C)C)[C@H](O[C@@H]4O[C@H](CO)[C@@H](O)[C@H](O)[C@H]4O)[C@H]3O)O[C@H](CO)[C@@H](O)[C@@H]2O)[C@H](O)[C@H](O)[C@H]1O", "note": "(some centres undefined)", "outcome": "inactive [at 9.23 µM]"}, {"smiles": "CN1CC[C@@H](NC(=O)Nc2ccc(C#N)cc2)C[C@@H]1c1nc2ccccc2[nH]1", "activity change, negative = cell killing": "-13.5%"}, {"smiles": "CC1(C)CC2C(O)C3=C(CC(C)(O)C2C1)C(=O)OC3O", "note": "(centres undefined)", "activity change, negative = cell killing": "1.36%"}, {"smiles": "C=CC1(C)CC(O)C2(CCC3C(C)(C(=O)O)CCCC3(C)C2=O)C1", "note": "(centres undefined)", "activity change, negative = cell killing": "-19.6%"}, {"smiles": "C[C@@H]1O[C@@H](O[C@H]2[C@H](O)[C@@H](O)[C@H](OC[C@H]3O[C@@H](OC(=O)[C@]45CCC(C)(C)C[C@H]4C4=CCC6[C@@]7(C)C[C@H](O)[C@H](O[C@@H]8O[C@H](CO)[C@@H](O)[C@H](O)[C@H]8O)[C@@](C)(C(=O)O)C7CC[C@@]6(C)[C@]4(C)CC5)[C@H](O[C@@H]4O[C@H](CO)[C@@H](O)[C@H](O)[C@H]4O)[C@@H](O)[C@@H]3O)O[C@@H]2CO)[C@H](O)[C@H](O)[C@H]1O", "note": "(some centres undefined)", "activity change, negative = cell killing": "-0.13% [at 9.23 µM]"}]}]}
